Holding throughout (experiment): NCI-60 one-dose screen, 48 h (100 = growth as untreated, 0 = no growth, -100 = all killed)
Holding throughout (details): 10 µM unless noted

For assay [1], the system named is SK-MEL-2 melanoma.
Assay [2] has as its system EKVX NSCLC.
For assay [3], the system named is SN12C renal.
The subject of assay [4] is UO-31 renal.
In assay [5] the test system is TK-10 renal.
Assay [6] deals with ACHN renal.
Assay [7] concerns CAKI-1 renal.
Assay [8] relates to A498 renal.
The test system of assay [9] is CCRF-CEM leukemia.
Assay [10] concerns MOLT-4 leukemia.
Assay [11] has as its system SR leukemia.
For assay [12], the system named is OVCAR-8 ovarian.
Assay [13] deals with OVCAR-5 ovarian.
Assay [14] relates to OVCAR-4 ovarian.
Assay [15] relates to SK-OV-3 ovarian.
The subject of assay [16] is IGROV1 ovarian.
The test system of assay [17] is OVCAR-3 ovarian.
Assay [18] concerns HS 578T breast.
In assay [19] the test system is NCI/ADR-RES ovarian.

Structures are written as SMILES. This is part of a sample that, as a whole, favours compounds with a hit. Of some 83,000 tested, about 20% had one in any assay.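 96-well plates, one dose, 48 hours. Percent growth reported; active if below 10.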 Values without a mark were called inactive. Active and inactive are the calls of the source.

Consider `Cc1ccc(/C=C(\C#N)n2nc3cccc(F)c3n2)cc1`, for which the growth in assay [1] is 95.5%; in [2], 83.5%; in assay [3] it was 95.3%; in assay [4], 72.3%; in [5], 90.8%; in assay [6], 79.7%. In addition, the growth in assay [7] was 58.8%; in [8] it was 56%; in assay [9], 104%; in assay [10] it was 102%; in assay [11], 62.8%; in assay [12], 94.2%. Also, the growth in assay [13] was 97.1%; in assay [14] it was 97%; in [15], 107%; in [16], 90.9%; in assay [17], 84.4%; in assay [18] it was 91.5%. In addition, in assay [19], the growth was 86%.
`CCCCn1c(=O)c(-c2cc(-c3ccc(Cl)cc3)nc(-c3ccc(Cl)cc3)c2)cc2cc(Cl)ccc21`: the growth in assay [1] is 120%; in assay [2], 105%; in assay [3] it was 91.2%; in [4], 88.4%; in [5], 107%; in assay [6], 107%. The growth in assay [7] is 94.3%; in assay [8], 123%; in assay [9], 104%; in assay [10] it was 104%; in [11] it was 106%; in [12], 101%. The growth in assay [13] was 98.4%; in assay [14], 105%; in assay [15] it was 102%; in assay [16], 103%; in assay [17], 117%; in [18], 108%. The growth in [19] is 109%.
Regarding `Cc1cccc(NC2=C(Cl)C(=O)c3nc(C)ccc3C2=O)c1`, the growth in [1] was -9.34% (active); in assay [2], 75.7%; in [3] it was -71.2% (active); in assay [4], -93.3% (active); in assay [5], 123%; in [6], -98.3% (active). The growth in assay [7] is -33.1% (active); in [8] it was 42.1%; in [9] it was 3.19% (active); in assay [10] it was -22.1% (active); in assay [11], 1.13% (active); in assay [12] it was 6.03% (active). Further, the growth in [13] was -43% (active); in assay [14] it was -97.5% (active); in [15], 74.5%; in assay [16] it was -54.1% (active); in [17] it was -31.8% (active); in [18], -16.5% (active). Also, in [19], the growth is 13.8%.
`CCOC(=O)C1=C(N)Oc2c(sc3c(C)cccc23)C1c1ccc(Cl)cc1` (centres undefined): the growth in assay [1] was 46.6%; in [2], 48.3%; in assay [3] it was 38.6%; in assay [4], 38.5%; in assay [5], 78.7%; in assay [6] it was 39.5%. Besides, the growth is 2.8% (active) in assay [7]; 3.91% (active) in assay [8]; 17% in [9]; 32.9% in assay [10]; 17.5% in [11]; 36.8% in assay [12]. The growth in assay [13] was 41.6%; in [14], 56.6%; in assay [15], 54.7%; in assay [16] it was 22.6%; in assay [17] it was 0.78% (active); in assay [18], 18.9%. Further, the growth in assay [19] is 24.6%.
As to `NCCCNc1nc2ccccc2c2c(=O)c3cc(OC(F)(F)F)ccc3sc12`, the growth in [1] is 89.3%; in [2], 67.9%; in [3], 41.3%; in assay [4] it was 33.8%; in assay [5] it was 64.7%; in assay [6] it was -22.8% (active). The growth in [7] is -72.7% (active); in [8], 21.4%; in [9], -2.58% (active); in assay [10], -39.5% (active); in [11], -31.1% (active); in assay [12] it was -0.0816% (active). Further, the growth in assay [13] was 76%; in assay [14] it was -58.3% (active); in assay [15] it was 89.9%; in [16] it was 35.4%; in [17] it was -73.3% (active); in assay [18] it was 1.28% (active). The growth in [19] was -29% (active).
In the case of `CCOC(=O)Nc1ccc(-c2nc(-c3cccc(OC)c3)c(-c3ccnc(Br)c3)[nH]2)cc1`, the growth is 38.3% in assay [1]; 30.1% in assay [2]; 48.9% in assay [3]; 16.3% in [4]; 71.4% in assay [5]; 24.3% in assay [6]. Besides, the growth is 32.7% in assay [7]; 22.4% in [8]; 16.7% in assay [9]; 14.3% in assay [10]; 9.48% (active) in assay [11]; 29.4% in assay [12]. Besides, the growth in assay [13] was 66.9%; in assay [14] it was 33.6%; in assay [15], 67.3%; in assay [16], 45.2%; in assay [17], 33.3%; in [18], -5.11% (active). Also, the growth in assay [19] is 27.6%.
Consider `COc1cc(C2CC(c3ccc(SC)cc3)=NN2C(C)=O)cc(OC)c1OC` (centres undefined), for which the growth in assay [1] is 65.5%; in assay [2] it was 74.5%; in assay [3], 91.4%; in assay [4] it was 71.2%; in assay [5], 86.2%; in assay [6] it was 89.3%. The growth in assay [7] was 65.5%; in assay [8] it was 68.1%; in assay [9] it was 52.9%; in assay [10] it was 43.2%; in assay [11] it was 33.8%; in [12] it was 80.3%. For the same molecule, the growth in [13] was 100%; in assay [14], 93.8%; in assay [15] it was 89%; in [16], 53.8%; in assay [17], 21.7%; in [18], 79.7%. The growth in assay [19] is 24.4%.
For `CCCCCCCCCCCCCCCCCC1OCC(COC(=O)O[C@]2(CC)C(=O)OCc3c2cc2n(c3=O)Cc3cc4ccccc4nc3-2)O1` (some centres undefined), the growth in assay [1] is 116%; in assay [2], 92.4%; in assay [3] it was 49%; in assay [4], 73.1%; in assay [5] it was 95.5%; in [6] it was 62.9%. In addition, the growth is 65.7% in [7]; 88.6% in assay [8]; 29.2% in [9]; 43.3% in assay [10]; 8.38% (active) in [11]; 70.2% in assay [12]. Also, the growth in assay [13] is 95.6%; in [14], 100%; in assay [15] it was 83.9%; in assay [16], 81.5%; in [17], 94.5%; in assay [18], 99.5%. In addition, the growth in assay [19] was 66.6%.
For the molecule `Cc1ccc(-c2cnc3sc(C(=O)NCCc4ccccc4)c(C)n23)cc1`, the growth in [1] was 108%; in assay [2], 86.8%; in assay [3] it was 93.2%; in assay [4] it was 75.1%; in assay [5], 139%; in [6] it was 94.2%. Moreover, the growth is 94.1% in assay [7]; 101% in [8]; 64.7% in assay [9]; 87% in assay [10]; 110% in assay [11]; 96.9% in assay [12]. Further, the growth in [13] is 98.5%; in [14], 67%; in assay [15] it was 84.6%; in assay [16] it was 80.5%; in assay [17], 79.4%; in assay [18], 86.4%. The growth in [19] was 104%.
In the case of `COc1cc2cc(Oc3ccc(NC(=O)Nc4ccc(Cl)c(C(F)(F)F)c4)cc3)c(C)nc2cc1OCCN1CCOCC1`, the growth is 31.4% in assay [1]; 17.2% in assay [2]; 10.1% in [3]; 28.2% in [4]; 42.8% in [5]; 10% in assay [6]. The growth in assay [7] is 18.7%; in assay [8], 41.5%; in [9] it was 10.4%; in assay [10], -4.07% (active); in [11], -1.99% (active); in assay [12] it was 13.4%. Also, the growth in assay [13] is 55.6%; in [14], 31.6%; in [15], 31%; in [16] it was 34.7%; in assay [17], 16.5%; in assay [18] it was 72.6%. Moreover, the growth in [19] was 11.4%.
For the molecule `CCc1cccc2c3c(sc12)C(c1ccc(F)cc1)C(C#N)=C(N)O3` (centres undefined), the growth was 57% in assay [1]; 51% in assay [2]; 32.7% in [3]; 48.9% in [4]; 77.8% in assay [5]; 30.1% in [6]. The growth in [7] was 14.5%; in assay [8] it was 7.3% (active); in assay [9], 15.1%; in assay [10], 17.3%; in assay [11], 27.3%; in assay [12], 32.9%. The growth in assay [13] is 32.6%; in [14], 60.4%; in [15] it was 78.5%; in assay [16] it was 31.1%; in [17], 10.9%; in [18] it was 26.7%. The growth in assay [19] was 14%.

The values are drawn from PubChem BioAssay (NCI).
